Assay results as given in PubChem BioAssay AID624117 (National Center for Advancing Translational Sciences (NCATS), 2012).
Inconclusive results are not listed. Where a call stands in place of a potency, no number is given. Activity calls are given as the source filed them. Calls follow the shape of the dose curve; as a rule, active = well fitted curve in the direction sought with a large enough effect; inconclusive = small, poorly fitted or top-dose-only effect, or another doubt; inactive = no such curve, though single readings can be large or run the other way.

Experiment: qHTS Assay for Rab9 Promoter Activators: Hit Validation Using Renilla Luciferase Read-Out
Settings: Huh7 NPC1 promoter Renilla luciferase reporter, 24 h; series mostly up to 76.9 µM
Procedure, shortened: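 Hit validation in Huh7 NPC promoter-luciferase reporter line: compound treatment 24 h at 37 deg C, then luminescence measured after 10 min room-temperature incubation with […] reagent.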
Potency is read from the fitted curve at half-maximal effect.

SMILES	Potency
CCC(=O)NC(=S)Nc1ccc(N2CCOCC2)cc1	inactive
COc1ccc(NC(=O)Nc2ccc(Cc3ccncc3)cc2)cc1OC	inactive
CCOCC(=O)Nc1c(C(=O)Nc2ccc3c(c2)OCCO3)oc2ccccc12	inactive
Nc1nc(SCCO)[nH]c(=O)c1NC(=O)c1ccco1	inactive
Cn1c(CCN2CCN(c3ccccc3)CC2)nc2cc(NC(=O)c3ccco3)ccc21	inactive
CC1CCCN(C(=S)Nc2ccc(Nc3ccccc3)cc2)C1 (stereo not drawn)	inactive
O=C(CSc1nnc(-c2ccccc2)o1)Nc1ccccc1F	inactive
Fc1ccc(-c2nc3nc4ccccc4nc3n2Cc2ccco2)cc1	inactive
COC(=O)c1ccccc1S(=O)(=O)NNC(=O)Nc1ccccc1	inactive
CCOC(=O)C1(Cc2cccc(Cl)c2)CCCN(C(=O)CCSC)C1 (stereo not drawn)	inactive
CC(Sc1nnc(C(F)(F)F)n1C)C(=O)Nc1ccc(S(N)(=O)=O)cc1 (stereo not drawn)	inactive
CCC(C)(C)NC(=O)C(c1ccc(OC)cc1)N(Cc1cccs1)C(=O)CCC(=O)Nc1cc(C)on1 (stereo not drawn)	inactive
COC(=O)c1ccccc1NC(=O)c1ccc(-c2ccc(Br)cc2)o1	inactive
Cc1csc(NC(=O)CSc2nnc(-c3ccncc3)o2)n1	inactive
COc1ccc(NC(=O)CSc2ccc([N+](=O)[O-])cc2)cc1S(=O)(=O)N1CCOCC1	inactive
O=[N+]([O-])c1cnccc1Nc1ccc(F)cc1	inactive
COc1cccc(CNC(=O)CN(c2cc(C)cc(C)c2)S(=O)(=O)c2c(C)noc2C)c1	inactive
CC(C)C(NC(=O)c1ccc([N+](=O)[O-])cc1Cl)C(=O)N1CCCC1 (stereo not drawn)	inactive
COCCNC(=O)Cn1nc(-c2ccccc2)c2ccccc2c1=O	inactive

SMILES	Potency
NCCOc1ccccc1-c1ccccc1	inactive
O=C(Nc1ccc(-c2nc3cccnc3s2)cc1)c1ccc(Cl)nc1	inactive
S=C1NCN(CCc2ccccc2)CN1Cc1ccccc1	inactive
CCCCCCOc1ccc(OC(=O)c2cccnc2)cc1	2070 nM (active)
NC(=O)C(=O)NN=C1C2CC3CC(C2)CC1C3	inactive
CC1(C)CC(=O)c2c(O)c(-c3ccccc3)c(=O)n(-c3ccccc3)c2C1	inactive
O=C(N/N=C/c1ccc(-c2ccc(Br)cc2)o1)c1ccc2c(c1)OCO2	inactive
C=CCOC(=O)N1CCN(c2cccc(C(F)(F)F)c2)CC1	inactive
Cc1ccc(C(=O)Nc2ccc(N3CCN(C)CC3)nc2)cc1	inactive
CCCCc1cc(=O)oc2cc(OCC(=O)N3CCOCC3)ccc12	inactive
COCC1CCN(C(=O)c2ccc3oc(Cc4ccccc4)nc3c2)C1 (stereo not drawn)	inactive
CCOC(=O)c1ccc(NC(=O)Oc2cc(C)c(Cl)cc2C(C)C)cc1	inactive
COc1ccc(S(=O)(=O)NC(C(=O)NCCc2ccccn2)C(C)C)cc1 (stereo not drawn)	inactive
COCCNC(=O)CN1C(=O)NC(c2ccccc2)(c2ccccc2)C1=O	inactive
CC(=O)NC(=S)Nc1ccc2oc(-c3cc(F)c(F)cc3Cl)nc2c1	inactive
Cc1nn(CCCC(=O)NCc2ccc(F)cc2)c(C)c1[N+](=O)[O-]	inactive
Cc1c(C(O)CN2CCN(Cc3ccc4c(c3)OCO4)CC2)c2ccccc2n1C (stereo not drawn)	inactive
Cc1ccc2nc(NC(=O)CCn3cccc3)sc2c1	inactive
CCCN(CCC)CCCNC(=O)c1cc2cc3ccc(Cl)cc3nc2o1	inactive
